Screening results as filed in PubChem BioAssay.
In the library only some 10% were active in any assay of this set; here they are far more common.
JMJD2A Tudor inh: qHTS Assay for Inhibitors of JMJD2A-Tudor Domain. Lysine-specific demethylase 4A (Homo sapiens), O75164. AlphaScreen JMJD2A-Tudor / H3K4me3 peptide binding. Potency, µM (top dose mostly 114 µM), hits mostly inhibitors. 4.4% of 390,000 active. AID 504339, 2011; note: nearly all actives have a fitted effect of over 50% in size
BAZ2B block: qHTS Assay for Inhibitors of BAZ2B; 4.4% of 360,000 active; AID 504333, 2011; Bromodomain adjacent to zinc finger domain protein 2B (Homo sapiens), Q9UIF8; Potency, µM (highest dose often 114 µM), hits mostly inhibitors; AlphaScreen BAZ2B-H3K14Ac peptide displacement; note: nearly all actives have a fitted effect of over 60% in size
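AlphaScreen luminescence quantifies BAZ2B engagement of H3K14Ac peptide; the protein and biotinylated peptide are both at 50 nM final, buffer PBS pH 7.4 with 0.01% Tween-20, all steps at room temperature.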
GLS inhibitor: qHTS for Inhibitors of Glutaminase (GLS). GLS enzymatic activity, qHTS titration. Potency, µM (series often up to 45.5 µM), most hits filed as inhibitors. 0.21% of 410,000 active
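hKGA in 45 mM KH2PO4 pH 8.2, 0.02% Tween-20 with pin-transferred compounds; 1 mM L-glutamine (stock) plus glutamate oxidase/HRP/Amplex Red coupling added. Fluorescence read initially and after 30 min at RT.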
L3MBTL1 inh: qHTS Assay for the Inhibitors of L3MBTL1. 0.66% of 230,000 active. Lethal(3)malignant brain tumor-like protein 1 (Homo sapiens), Q9Y468. AlphaScreen L3MBTL1–H3K9me1 peptide binding. Potency, µM (titrated, usually from 57.1 µM), most hits filed as inhibitors; note: nearly all actives have a fitted effect of over 60% in size
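First, the protein-peptide complex forms for 30 min at room temperature (L3MBTL1 50 nM, biotinylated H3K9me1 peptide 75 nM). Next, compounds are pin-transferred and incubated 30 min. Finally, AlphaScreen beads are added and read after 30 min.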
HP1b binding inh: HTS for Inhibitors of HP1-beta Chromodomain Interactions with Methylated Histone Tails. 0.56% of 390,000 active. AlphaScreen HP1-beta / biotin-H3K9me3 peptide binding. Chromobox protein homolog 1 (Homo sapiens), P83916. Potency, µM (series often up to 114 µM), actives largely listed as inhibitors; note: nearly all actives have a fitted effect of over 70% in size
Target sequence (P83916 whole entry, looked up): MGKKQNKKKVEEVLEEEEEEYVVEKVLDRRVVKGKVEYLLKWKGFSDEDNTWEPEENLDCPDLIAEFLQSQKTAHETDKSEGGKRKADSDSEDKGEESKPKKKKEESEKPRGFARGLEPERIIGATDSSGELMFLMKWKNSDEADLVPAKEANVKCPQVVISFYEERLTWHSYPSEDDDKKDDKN
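HP1-beta protein (50 nM final) preincubated 30 min at room temperature with biotinylated H3(1-18)K9me3 peptide (50 nM) in PBS pH 7.4, 0.01% Tween-20, then compound added for 30 min. AlphaScreen streptavidin donor/nickel chelate acceptor beads (10 ug/mL final), 30 min dark, luminescence read.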
G9a block: qHTS Assay for Inhibitors of Histone Lysine Methyltransferase G9a | G9a H3K9 monomethylation, AlphaScreen, 2 h | Potency, µM (titrated, usually from 102 µM), hits mostly inhibitors | 8.8% of 350,000 active; note: nearly all actives have a fitted effect of over 75% in size
Target sequence (Q96KQ7 913-1193 limits assumed): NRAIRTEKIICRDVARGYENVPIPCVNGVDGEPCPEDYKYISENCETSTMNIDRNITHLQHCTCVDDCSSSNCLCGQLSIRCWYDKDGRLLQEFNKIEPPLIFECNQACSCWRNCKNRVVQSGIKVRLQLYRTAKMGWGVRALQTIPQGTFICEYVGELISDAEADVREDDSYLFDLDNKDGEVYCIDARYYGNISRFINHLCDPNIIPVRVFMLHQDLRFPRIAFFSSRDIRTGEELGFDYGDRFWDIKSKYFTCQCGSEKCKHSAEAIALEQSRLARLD
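Using a bead-based AlphaScreen, monomethylated H3K9 product from 2 h room-temperature reactions (G9a 20 nM, peptide 500 nM, SAM 20 uM) was detected with 0.5 ug/mL rabbit anti-H3K9me1 antibody.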
Numbers stand for hits; n = inactive; u = inconclusive; x = no result given; ! = not active in a repeat; [ ] = remark or other dose. Calls come from the whole dose curve; as a rule, active = well fitted curve in the direction sought with a large enough effect; inconclusive = small, poorly fitted or top-dose-only effect, or another doubt; inactive = no such curve, though single readings can be large; an effect the other way counts as inactive or inconclusive.

SMILES | JMJD2A Tudor inh | BAZ2B block | GLS inhibitor | L3MBTL1 inh | HP1b binding inh | G9a block
CNC(C)C1CC[C@H](N)[C@@H](OC2C(N)C[C@H](N)[C@@H](OC3OC[C@](C)(O)C(NC)[C@H]3O)C2O)O1 (stereo partly drawn) | x | x | x | x | x | n[2.33 µM]
C[N+]1=C2CCCCCN2C(O)(c2ccccc2)C1 (stereo not drawn) | 44.7µM | n | n | n | n | 31.6µM
COC(=O)C1=C(c2ccc3ccccc3c2)C[C@@H]2CC[C@H]1N2C(=O)NCC1CC1 | n | n | n | n | n | n[0.501 µM]
OC(CCNCCc1c[nH]c2ccccc12)C(F)(F)F (stereo not drawn) | n | n | n | u | n | n
CCCCN1C(=O)/C(=C/c2ccc(N3CCCCCC3)cc2)C(=O)NC1=S | x | u | x | u | x | 17.8µM
CC(C)N1C(=O)CC2(CC[N+](C)(CCOC(=O)C(O)(c3ccccc3)c3ccccc3)CC2)C1=O (stereo not drawn) | n | n | n | n | n | 40µM
Cc1ccc(NC(=O)N(Cc2ccc3c(c2)OCO3)C2CCN(Cc3ccccc3)CC2)cc1Cl | u | n | n | x | n | u
COC(=O)C1=C(c2cc3ccccc3o2)C[C@@H]2CC[C@H]1N2C(=O)NC(C)C | 39.8µM | x | n | x | n | x
OCc1cccc[n+]1CCc1ccccc1 | n | x | n | x | n | x
COC(=O)c1c(C)n(Cc2ccco2)c2ccc(O)cc12 | n | n | n | x | n | u
CCN1C[C@]2(COC(=O)c3ccccc3N3C(=O)CC(C)C3=O)CC[C@H](OC)[C@@]34C5C[C@@H]6[C@@H](OC)C[C@@](O)(C5[C@H]6OC)[C@](O)([C@@H](OC)C23)[C@@H]14 (stereo partly drawn) | x | x | x | x | x | n
CC(C)C[C@H]1C(=O)N2CCC[C@H]2[C@]2(O)O[C@](NC(=O)[C@@H]3C=C4c5cccc6[nH]cc(c56)C[C@H]4N(C)C3)(C(C)C)C(=O)N12 | 50µM | n | n | n | n | 6.3µM
COc1cccc(-n2c(O)c(C=NCCN3CCOCC3)c(=O)[nH]c2=O)c1 | n | n | n | n | n | 44.7µM
Cc1cccc(-n2c(O)c(C=NCCN3CCNCC3)c(=O)[nH]c2=S)c1 | n | n | n | x | n | n
CC(=O)NC(Cc1ccc(N(CCCl)CCCl)cc1)C(=O)NC(C(=O)O)C(C)C (stereo not drawn) | n | n | n | n | n | n
CCOC(=O)C1CCN(/C=C2/C(=O)NC(=O)N(Cc3ccco3)C2=O)CC1 | u | u | 7.08µM | 14.1µM | n | u
CCC(=NCCN1CCOCC1)c1c(O)n(C2CCCCC2)c(=O)[nH]c1=O | n | n | n | n | n | 35µM
CC(N)C(=O)NC1C2C(=C(O)CC(O)C2O)C(=O)OC1(C)C(Cl)Cl (stereo not drawn) | 25.1µM | x | n | x | n | x
COc1ccc(NC(c2ccccc2)P(=O)(Oc2ccccc2)Oc2ccccc2)cc1 (stereo not drawn) | u | 25µM | n | n | n | 25µM
CCOc1cc(C=C2C(=O)NC(=O)NC2=O)ccc1OS(=O)(=O)c1ccccc1 | 79µM | n | n | x | n | 22µM
CC(C)(O)C1C2OC(=O)C1[C@]1(O)C[C@H]3O[C@]34C(=O)O[C@H]2[C@]14C (stereo partly drawn) (tested in a mixture with another compound) | x | x | n | x | x | n[12.7 µM]
Cc1cc(/C=C2\C(=O)NC(=O)N(c3ccc(F)cc3)C2=O)c(C)n1-c1ccc(C(=O)O)cc1 | n | u | n | u | n | x
CCCCOc1ccc(Cn2c(=O)oc3ccccc32)cc1 | n | n | n | x | n | n
CCCCNC(=O)Oc1cc(CCl)on1 | x | n | x | n | x | u
CC(C)=CCC/C(C)=C/CN(CC(C)O)CC(C)O (stereo not drawn) | 3.16µM | n | n | n[11.4 µM] | u | 10µM
SMILES | JMJD2A Tudor inh | BAZ2B block | GLS inhibitor | L3MBTL1 inh | HP1b binding inh | G9a block
Clc1ccc(COC(Cn2ccnc2)c2ccc(Cl)cc2Cl)cc1 (stereo not drawn) | u | 25µM | n | n | n | n[2.33 µM]
CC(C)C(Br)C(=O)NC(N)=O (stereo not drawn) | x | x | n | x | x | n
N#Cc1ccc(CN2CC[C@@]3(CCCN(C(=O)Oc4ccccc4)C3)C2)cc1 | x | x | x | x | x | n[12.7 µM]
CC1(C)c2[nH]c3ccccc3c2C[C@@H]2C(=O)N(Cc3ccccc3F)C(=O)N21 | u | x | n | x | n | x
O=C(Cn1ccc2ccccc2c1=O)NCC(=O)N1CCC2(CC1)OCCO2 | n | n | n | x | n | n
O=P(OCC(F)(F)C(F)F)(N1CCCCC1)N1CCCCC1 | n | n | n | n | n | 44.7µM
CC(Cc1ccccc1)NCC(=O)Nc1cc(N(C)C)nc2ccccc12 (stereo not drawn) | 1.1µM | 35µM | n | x | u | u
CN(C)[C@@H](Cc1ccccc1)c1ccccc1 | x | x | n | x | x | n[12.7 µM]
C=CCN1CC[C@@]2(C)c3cc(O)ccc3CC1[C@@H]2C | n | n | n | x | n | 44.7µM!
CC(C)C[C@H]1C(=O)N2CCC[C@H]2[C@]2(O)O[C@](NC(=O)[C@@H]3C=C4c5cccc6[nH]c(Br)c(c56)C[C@H]4N(C)C3)(C(C)C)C(=O)N12 | x | x | x | x | x | 24µM
C#CCNc1ccncc1S(=O)(=O)NC(=O)NC(C)C | 50.1µM | n | n | n | n | u
Cc1ccc(N2C(=O)NC(=O)/C(=C\c3cc(C)n(-c4cc(C(=O)O)cc(C(=O)O)c4)c3C)C2=O)cc1 | 31.6µM | u | n | x | u | 35.5µM
CCC(=NCCCN(CC)CC)c1c(O)n(C2CCCCC2)c(=O)[nH]c1=O | n | n | n | n | n | 56µM
Cc1ccc(-c2nc(CN3C(=O)CN=C(c4ccccc4Cl)c4cc(Cl)ccc43)c(C)o2)cc1 | n | n | n | x | n | n
COc1ccc(N/N=C/c2c(O)n(-c3cccc(C)c3)c(=O)[nH]c2=O)cc1 | n | n | n | n | n | 2.24µM
CC(=O)Oc1ccc(Cl)c2cccnc12 | x | x | x | x | x | n[2.33 µM]
CCC(C(N)=O)N1CCCC1=O (stereo not drawn) | x | x | n | x | x | n
C=CCn1c(O)c(C(CC)=Nc2ccccc2NC(C)=O)c(=O)[nH]c1=O | n | n | n | n[11.4 µM] | n | 1.4µM
COc1cc(OC)c2c(c1)OC(c1ccc(OC)c(OC)c1)C(O)C2 (stereo not drawn) | x | x | x | x | x | n[2.33 µM]
COc1ccc(C(O)P(=O)(OCC(C)C)c2ccc(N(C)C)cc2)c(OC)c1 (stereo not drawn) | n | n | n | x | n | u
Cc1cc(/C=C2\C(=O)NC(=O)N(c3ccc(Cl)cc3)C2=O)c(C)n1-c1sc2c(c1C#N)CCCC2 | n | u | n | n | n | u
O=C(O)C1CN(CP(=O)(O)O)CCN1 (stereo not drawn) | x | x | x | x | x | n
O=C1NC(=O)N(c2ccc3c(c2)OCO3)C(=O)/C1=C/c1cccs1 | n | n | n | x | n | 11µM
CCC(=NCc1ccco1)c1c(O)n(C2CCCCC2)c(=O)[nH]c1=O | n | u | n | n | n | u
